Values joined by “and” are separate entries in the source; they are usually repeats but may differ in a detail not shown here. Identical values can stand only once. Records with an inconclusive call do not appear. Active and inactive are the calls of the source. Calls follow the shape of the dose curve; as a rule, active = well fitted inhibition curve with a large enough effect; inconclusive = small, poorly fitted or top-dose-only effect; inactive = flat fitted curve, though single readings scatter.
Key:
[1] = Drug repurposing screens with cells derived from glioblastoma tumor samples (AID 1345199); settings: GBM patient neurospheres viability, ATP luminescence, 48 h; also: nearly all actives have a fitted effect of over 40% in size
Procedure, shortened: (§1)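 Primary testing used CD133+ neurospheres from four GBM patients, seven concentrations, 48 h exposure and ATP-based viability; confirmation added three slower-growing patient lines.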

astro = control astrocytes; experiment: as above; settings: viability, ATP luminescence, 48 h; series mostly up to 45.9 µM
Procedure, shortened: as §1

[2] = at 45.9 µM (top of the series), tumour line B
[3] = at 45.9 µM (top of the series), tumour line D
[4] = at 46 µM (top of the series), tumour line A
[5] = at 46.1 µM (top of the series), tumour line C
[6] = at 20 µM (top of the series), tumour line C
[7] = at 21.2 µM (top of the series), tumour line B
[8] = at 21.2 µM (top of the series), tumour line D
[9] = at 21.3 µM (top of the series), tumour line A
% is scaled to controls: 0 for no effect and ±100 for the full control effect.

CC(=O)Nc1ccc(OC(C)=O)cc1
inactive: activity, negative = cell killing [1, 2] -2.78% | activity, negative = cell killing [1, 3] 2.27% | activity, negative = cell killing [1, 4] -21% | activity, negative = cell killing [1, 5] -27.8% | Potency (astro)

NC(=O)[C@@H]1CCCN1C(=O)[C@H](Cc1cnc[nH]1)NC(=O)[C@@H]1CCC(=O)N1
inactive: activity, negative = cell killing [1, 2] -8.63% | activity, negative = cell killing [1, 3] 6.97% | activity, negative = cell killing [1, 4] -26.1% | activity, negative = cell killing [1, 5] 5.62% | Potency (astro)

CCCCO
inactive: activity, negative = cell killing [1, 2] -10.8% | activity, negative = cell killing [1, 3] 1.03% | activity, negative = cell killing [1, 4] -9.11% | activity, negative = cell killing [1, 5] 6.27% | Potency (astro)

CN[C@@H]1[C@@H](O[C@H]2O[C@H](CO)[C@@H](N)[C@H](O)[C@H]2O)O[C@H]2C[C@@H](N)[C@@H](O[C@H]3[C@H](O)[C@@H](O)[C@H](N)C[C@@H]3N)O[C@@H]2[C@@H]1O
inactive: activity, negative = cell killing [1, 6] -7.39% | activity, negative = cell killing [1, 7] 0.663% | activity, negative = cell killing [1, 8] 2.67% | activity, negative = cell killing [1, 9] -16.4% | Potency (astro)

CC1(C)S[C@@H]2[C@H](NC(=O)C3(N)CCCCC3)C(=O)N2[C@H]1C(=O)O
inactive: activity, negative = cell killing [1, 2] -3.31% | activity, negative = cell killing [1, 3] -4.88% | activity, negative = cell killing [1, 4] -7.56% | activity, negative = cell killing [1, 5] -20.1% | Potency (astro)

H-RKDVY-OH
inactive: activity, negative = cell killing [1, 2] -2.29% | activity, negative = cell killing [1, 3] 4.86% | activity, negative = cell killing [1, 4] -6.05% | activity, negative = cell killing [1, 5] -18.9% | Potency (astro)

CC(=O)N=c1sc(S(N)(=O)=O)nn1C
inactive: activity, negative = cell killing [1, 6] -7.38% | activity, negative = cell killing [1, 7] -5.71% | activity, negative = cell killing [1, 8] -24.8% | activity, negative = cell killing [1, 9] -18.1% | Potency (astro)

O=P(O)(O)CP(=O)(O)O
inactive: activity, negative = cell killing [1, 2] -7.32% | activity, negative = cell killing [1, 3] -1.92% | activity, negative = cell killing [1, 4] -22% | activity, negative = cell killing [1, 5] -17.6% | Potency (astro)

O=C(O)c1ccc(NC(=O)[C@H](Cc2ccc(O)cc2)NC(=O)c2ccccc2)cc1
inactive: activity, negative = cell killing [1, 2] -3.63% | activity, negative = cell killing [1, 3] -4.5% | activity, negative = cell killing [1, 4] -23.1% | activity, negative = cell killing [1, 5] -6.93% | Potency (astro)

O[C@@H]([C@H](O)[C@H](O)CBr)[C@H](O)CBr
inactive: activity, negative = cell killing [1, 2] -6.4% | activity, negative = cell killing [1, 3] -10.8% | activity, negative = cell killing [1, 4] -25.7% | activity, negative = cell killing [1, 5] 4.72% | Potency (astro)

CCC(C)[C@@H](N)C(=O)O (stereo not given in full)
inactive: activity, negative = cell killing [1, 2] -9.25% | activity, negative = cell killing [1, 3] -6.09% | activity, negative = cell killing [1, 4] -16.7% | activity, negative = cell killing [1, 5] 10.2% | Potency (astro)

O=C(O)CCC/C=C\C[C@@H]1[C@@H](/C=C/[C@@H](O)COc2cccc(C(F)(F)F)c2)[C@H](O)C[C@@H]1O
inactive: activity, negative = cell killing [1, 2] -0.927% | activity, negative = cell killing [1, 3] 2.71% | activity, negative = cell killing [1, 4] -17.8% | activity, negative = cell killing [1, 5] 3.43% | Potency (astro)

CC[C@@H]1/C=C(\C)C[C@H](C)C[C@H](OC)[C@H]2O[C@@](O)(C(=O)C(=O)N3CCCC[C@H]3C(=O)O[C@H](/C(C)=C/[C@@H]3CC[C@@H](Cl)[C@H](OC)C3)[C@H](C)[C@@H](O)CC1=O)[C@H](C)C[C@@H]2OC
inactive: activity, negative = cell killing [1, 2] -7.85% | activity, negative = cell killing [1, 3] -16.3% | activity, negative = cell killing [1, 4] -14.1% | activity, negative = cell killing [1, 5] -18.5% | Potency (astro)

NC[C@@H]1CC[C@@H](N)[C@@H](O[C@H]2[C@H](O)[C@@H](O[C@H]3O[C@H](CO)[C@@H](O)[C@H](N)[C@H]3O)[C@H](N)C[C@@H]2N)O1
inactive: activity, negative = cell killing [1, 2] 0.351% | activity, negative = cell killing [1, 3] 3.76% | activity, negative = cell killing [1, 4] -27.2% | activity, negative = cell killing [1, 5] -13% | Potency (astro)

CC(=O)Nc1ccc(OC(=O)c2ccccc2O)cc1
inactive: activity, negative = cell killing [1, 2] -6.12% | activity, negative = cell killing [1, 3] -8.68% | activity, negative = cell killing [1, 4] -14.5% | activity, negative = cell killing [1, 5] -22.3% | Potency (astro)

CCCCC(CC)CCC(CC(C)C)OS(=O)(=O)O (stereo not given)
inactive: activity, negative = cell killing [1, 2] -14.6% and -5.66% | activity, negative = cell killing [1, 3] -13.9% and 2.49% | activity, negative = cell killing [1, 4] -21.7% and -3.22% | activity, negative = cell killing [1, 5] -16.9% and 4.88% | Potency (astro)

Cc1cc(C(=O)NCCc2ccc(S(=O)(=O)NC(=O)NN3CCCCCC3)cc2)no1
inactive: activity, negative = cell killing [1, 2] -15.9% | activity, negative = cell killing [1, 3] -13.6% | activity, negative = cell killing [1, 4] -31.1% | activity, negative = cell killing [1, 5] -10.9% | Potency (astro)

FC(F)(F)C(F)(F)C(F)(F)C(F)(F)C(F)(F)F
inactive: activity, negative = cell killing [1, 2] 3% | activity, negative = cell killing [1, 3] -24.7% | activity, negative = cell killing [1, 4] -8.67% | activity, negative = cell killing [1, 5] -13.9% | Potency (astro)

OC[C@@H](O)C(O)[C@H](O)CO
inactive: activity, negative = cell killing [1, 2] -10.5% | activity, negative = cell killing [1, 3] -11.3% | activity, negative = cell killing [1, 4] -25% | activity, negative = cell killing [1, 5] 11.8% | Potency (astro)

CC[C@H](C)[C@@H]1NC(=O)[C@H](Cc2ccc(O)cc2)NC(=O)[C@@H](N)CSSC[C@@H](C(=O)N2CCC[C@H]2C(=O)N[C@@H](CC(C)C)C(=O)NCC(N)=O)NC(=O)[C@H](CC(N)=O)NC(=O)[C@H](CCC(N)=O)NC1=O
inactive: activity, negative = cell killing [1, 2] -4.51% | activity, negative = cell killing [1, 3] -1.96% | activity, negative = cell killing [1, 4] -11.4% | activity, negative = cell killing [1, 5] -6.16% | Potency (astro)

CO[C@H]1C[C@H](O[C@H]2[C@H](C)[C@@H](O[C@@H]3O[C@H](C)C[C@H](N(C)C)[C@H]3O)[C@@H](C)C[C@]3(CO3)C(=O)[C@H](C)[C@@H](O)[C@@H](C)[C@@H](C)OC(=O)[C@@H]2C)O[C@@H](C)[C@@H]1O
inactive: activity, negative = cell killing [1, 6] -8.16% | activity, negative = cell killing [1, 7] -0.194% | activity, negative = cell killing [1, 8] -29.4% | activity, negative = cell killing [1, 9] -24% | Potency (astro)
